# Results: PubChem BioAssay (NCI)
# About 83,000 compounds went through this panel and 20% of them were active in at least one assay; those are over-represented in the sample as a whole.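 Activity criterion: percent growth below 10, measured after cells in 96-well plates were exposed to a single compound concentration for 48 hours.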 Unmarked numbers belong to inactive results. Calls of active or inactive are those of the source.
# How the values were obtained:
# Experiment in all cases: NCI-60 one-dose screen, 48 h (100 = growth as untreated, 0 = no growth, -100 = all killed)
# Settings in all cases: 10 µM
# SK-MEL-2 melanoma = test system: SK-MEL-2 melanoma
# EKVX NSCLC = test system: EKVX NSCLC
# SN12C renal = test system: SN12C renal
# UO-31 renal = test system: UO-31 renal
# TK-10 renal = test system: TK-10 renal
# ACHN renal = test system: ACHN renal
# CAKI-1 renal = test system: CAKI-1 renal
# A498 renal = test system: A498 renal
# CCRF-CEM leukemia = test system: CCRF-CEM leukemia
# MOLT-4 leukemia = test system: MOLT-4 leukemia
# RPMI-8226 leukemia = test system: RPMI-8226 leukemia
# OVCAR-8 ovarian = test system: OVCAR-8 ovarian
# OVCAR-5 ovarian = test system: OVCAR-5 ovarian
# OVCAR-4 ovarian = test system: OVCAR-4 ovarian
# SK-OV-3 ovarian = test system: SK-OV-3 ovarian
# IGROV1 ovarian = test system: IGROV1 ovarian
# OVCAR-3 ovarian = test system: OVCAR-3 ovarian
# HS 578T breast = test system: HS 578T breast
# NCI/ADR-RES ovarian = test system: NCI/ADR-RES ovarian
# SR leukemia = test system: SR leukemia
Structure (SMILES),growth (SK-MEL-2 melanoma),growth (EKVX NSCLC),growth (SN12C renal),growth (UO-31 renal),growth (TK-10 renal),growth (ACHN renal),growth (CAKI-1 renal),growth (A498 renal),growth (CCRF-CEM leukemia),growth (MOLT-4 leukemia),growth (RPMI-8226 leukemia),growth (OVCAR-8 ovarian),growth (OVCAR-5 ovarian),growth (OVCAR-4 ovarian),growth (SK-OV-3 ovarian),growth (IGROV1 ovarian),growth (OVCAR-3 ovarian),growth (HS 578T breast),growth (NCI/ADR-RES ovarian),growth (SR leukemia)
CC(=O)Nc1ccc(-n2cnc3cc(-c4ccc(O)cc4)ccc32)cc1C,19.9%,61.6%,40.4%,35.5%,73.9%,43.1%,44.2%,92.1%,65.1%,64.7%,42.7%,58%,72.7%,70.2%,78.8%,80.2%,80.3%,64.6%,29.4%,
CC(C)CCSc1nc(NC2CC2)c(C#N)c(-c2ccc(C(C)C)cc2)n1,98.9%,96.5%,106%,103%,99.4%,108%,99.3%,109%,95.4%,98.9%,101%,110%,111%,112%,96.5%,113%,117%,108%,108%,
CONC[C@]1(C)C=C2C(=O)[C@](C)(O)C3(CC3)C(C)=C2[C@H]1O,-100% (active),-45.3% (active),-6.45% (active),-24.8% (active),7.09% (active),-25.7% (active),-0.623% (active),-29.7% (active),4.58% (active),-13.9% (active),54.3%,-6.95% (active),-44.2% (active),-17.4% (active),-14.4% (active),-15.4% (active),-20.4% (active),-12.4% (active),-58.3% (active),
CC(=O)Nc1ccc(-c2cn(-c3cccc(C(=O)Nc4ccc(F)c(C(F)(F)F)c4)c3)nn2)cn1,88.9%,79.9%,13.4%,123%,109%,56.4%,74.1%,114%,53.9%,36.9%,,2.67% (active),89.1%,13.5%,90.8%,43.2%,24.9%,7.97% (active),86.3%,34.6%
COc1ccc(N(C)c2cc(C#N)nc3ccccc23)cc1/C=C/C(=O)NO,-80% (active),-54.6% (active),-51.4% (active),-55.3% (active),23.7%,-22.2% (active),-19.2% (active),16.2%,9.09% (active),-3.71% (active),5.81% (active),-37.9% (active),-46.2% (active),7.41% (active),-22.7% (active),-57.4% (active),-43.4% (active),-18.2% (active),-41.9% (active),
COc1ccc(-c2cc(C(=O)N=Nc3c(O)[nH]c4ccccc34)c3ccccc3n2)cc1,64.9%,-12.7% (active),-38.8% (active),24.5%,19.2%,-64.2% (active),-58.8% (active),112%,49%,45.1%,,-28.6% (active),18.2%,-36.7% (active),80.9%,-62.5% (active),-93.2% (active),31.1%,-14.4% (active),22.8%
O=C1NC(=NC23CC4CC(CC(C4)C2)C3)N/C1=C\c1ccc2ncccc2n1,-94.8% (active),-22% (active),1.63% (active),-15.8% (active),9.19% (active),-13% (active),-13.4% (active),-28.3% (active),-9.82% (active),-10.9% (active),-23.3% (active),2.33% (active),-40.4% (active),-24.7% (active),-10.5% (active),-6.63% (active),-22.3% (active),-24.3% (active),-21% (active),
COc1ccc(CN2[C@@H](C(=O)NCc3ccc(C(=O)NO)cc3)Cc3c([nH]c4ccccc34)[C@@H]2C2CC2)cc1,12.2%,28.9%,29%,40.5%,8.46% (active),35.5%,22.5%,-5.06% (active),15%,11%,,16.7%,11.5%,35.6%,-24.8% (active),18.1%,10.5%,-14.3% (active),69.9%,15.2%
O=C(c1ccc(Cl)cc1)C1[C@H](c2ccc(Br)cc2)[C@@H](c2ccccc2)NC12C(=O)Nc1ccc(Cl)cc12 (some centres not stated),-77.7% (active),-47.8% (active),-92.5% (active),-29.2% (active),-17.4% (active),-17.2% (active),-92.7% (active),-16.9% (active),-17% (active),-28.8% (active),-15.4% (active),-55% (active),-89.5% (active),3.2% (active),11.5%,-72.4% (active),-88% (active),-14% (active),-89.9% (active),
O=C1Nc2cc(-c3ccc(NC(=O)c4cccs4)cc3)ccc2/C1=C/c1ccc[nH]1,83.5%,55.2%,65.3%,82.1%,112%,82%,89.7%,151%,41.8%,37.4%,52.4%,63.4%,89.7%,50.4%,108%,97.8%,69.6%,73.3%,62.1%,
O=C(Nc1cccc(C(F)(F)F)c1)c1cncc(C#Cc2cnc3ccc(N4CCOCC4)nn23)c1,-26.3% (active),-22.3% (active),4.67% (active),-31.7% (active),27.3%,3.28% (active),6.18% (active),-87.8% (active),10.6%,3.44% (active),,3.84% (active),1.83% (active),12.7%,3.44% (active),1.76% (active),,-22.4% (active),-24% (active),-1.17% (active)
O=C1NC(=NC2CCCCCC2)N/C1=C\c1ccc2ncoc2c1,22.9%,38.8%,21.1%,4.42% (active),43.8%,9.91% (active),10%,-9.1% (active),18%,38.2%,35.9%,27.3%,50.3%,62%,24.4%,34.6%,-3.02% (active),42%,41.1%,
Cn1cc(/C=N/Nc2cccc(Cl)n2)c2ccccc21,87.5%,57.9%,69.6%,40.7%,113%,71.4%,66.9%,101%,48.2%,32.9%,,80.3%,92.5%,60.3%,92.6%,46.1%,63.3%,69.4%,36.1%,27.6%
COc1ccc(/C=C/C(=O)c2ccc(NC(=O)CN3C(=O)NC(C)(c4ccccc4)C3=O)cc2)cc1 (configuration not stated),93.4%,91%,95.3%,56.8%,109%,84.5%,79%,119%,78.3%,49.7%,,93.3%,102%,78.3%,106%,90.3%,78.2%,81.3%,102%,61.6%
COc1ccc(C(=O)/C=C/c2cc(C(F)(F)F)cc(C(F)(F)F)c2)cc1S(N)(=O)=O,-73.8% (active),-93% (active),-59.3% (active),-100% (active),-89.8% (active),-96.2% (active),-83% (active),2.73% (active),10.7%,2.98% (active),,-29.8% (active),-93.6% (active),,20%,-69% (active),-88.6% (active),-12.8% (active),-34% (active),5.52% (active)
Cc1ccc(CSc2nc(-c3ccc(F)cc3)c(C#N)c(=O)[nH]2)cc1,103%,99.6%,102%,96.2%,93.5%,100%,92.5%,99.3%,94.7%,88.4%,91.5%,97.8%,99%,96.5%,105%,113%,102%,105%,95.9%,
